Experimental findings from PubChem BioAssay (Tox21) are described below.

Activity calls are given as the source filed them. Unless noted, calls follow the shape of the dose curve; as a rule, active = well fitted curve in the direction sought with a large enough effect in the repeat runs; inconclusive = weak or mixed curves; inactive = no such curve, though single readings can be large; an effect the other way counts as inactive or inconclusive.

The nature of test [1]: qHTS assay to identify small molecule antagonists of the thyroid receptor (TR) signaling pathway (AID 743065). Also: nearly all actives have a fitted effect of over 55% in size. Also: potency is read from the fitted curve at half-maximal effect. An outline of the steps:
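GH3.TRE-Luc rat pituitary cells carrying two TR response elements driving luciferase were plated for 4 h, given compound plus 1 nM T3 (final), and incubated 23.5 h at 37 C. ONE-Glo luminescence measured reporter inhibition; CellTiter-Fluor fluorescence tracked cytotoxicity.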
In general terms: In qHTS, concentration-response curves come from the screen itself.

Test [2] has as its system thyroid hormone receptor (rat, GH3 cells). Nature of the test: qHTS assay to identify small molecule agonists of the thyroid receptor (TR) signaling pathway (AID 743066; calls by dose curve; also: potency is read from the fitted curve at half-maximal effect).
A short description of test [3]: qHTS assay to identify small molecule antagonists of the estrogen receptor alpha (ER-alpha) signaling pathway - cell viability counter screen (AID 743074; calls by dose curve; also: nearly all actives have a fitted effect of over 45% in size; also: potency is read from the fitted curve at half-maximal effect).
Test [4] in a line: qHTS assay to identify small molecule antagonists of the estrogen receptor alpha (ER-alpha) signaling pathway using the BG1 cell line - cell viability counter screen (AID 743081).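 Also: compound given together with 17beta-estradiol as the ER stimulus; series mostly up to about 70 µM; nearly all actives have a fitted effect of over 45% in size.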
The next test addresses Aromatase (Homo sapiens) (UniProt P11511). Description: qHTS assay to identify aromatase inhibitors (AID 743083). Also: series mostly up to about 70 µM; nearly all actives have a fitted effect of over 55% in size.
Test [5] is described as follows: qHTS assay to identify aromatase inhibitors - cell viability counter screen (AID 743084).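 Also: cells stimulated with testosterone during compound exposure; nearly all actives have a fitted effect of over 55% in size.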
Test [6] deals with Estrogen receptor (Homo sapiens) (UniProt P03372). Nature of the test: qHTS assay to identify small molecule agonists of the estrogen receptor alpha (ER-alpha) signaling pathway (AID 743075; calls by dose curve; also: potency is read from the fitted curve at half-maximal effect).
Sequence of Estrogen receptor (Homo sapiens) (P03372 whole entry, looked up): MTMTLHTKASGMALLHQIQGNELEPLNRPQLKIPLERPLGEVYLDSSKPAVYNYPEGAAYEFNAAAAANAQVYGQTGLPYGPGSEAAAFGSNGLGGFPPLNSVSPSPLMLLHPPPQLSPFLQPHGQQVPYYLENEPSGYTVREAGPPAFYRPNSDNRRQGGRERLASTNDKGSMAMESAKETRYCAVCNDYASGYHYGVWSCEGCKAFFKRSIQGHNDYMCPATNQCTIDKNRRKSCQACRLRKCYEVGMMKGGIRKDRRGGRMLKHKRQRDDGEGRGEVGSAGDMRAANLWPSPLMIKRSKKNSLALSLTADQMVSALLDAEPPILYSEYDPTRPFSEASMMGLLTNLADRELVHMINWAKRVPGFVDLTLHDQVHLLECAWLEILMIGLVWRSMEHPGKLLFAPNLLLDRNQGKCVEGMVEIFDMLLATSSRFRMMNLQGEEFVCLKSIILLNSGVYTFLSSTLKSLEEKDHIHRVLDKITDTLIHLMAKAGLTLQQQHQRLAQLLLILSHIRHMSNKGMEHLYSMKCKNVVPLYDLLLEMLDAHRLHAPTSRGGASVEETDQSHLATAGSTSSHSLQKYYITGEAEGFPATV
The target is the same in test [7]. Nature of the test: qHTS assay to identify small molecule agonists of the estrogen receptor alpha (ER-alpha) signaling pathway using the BG1 cell line (AID 743079). Also: nearly all actives have a fitted effect of over 20% in size. Also: potency is read from the fitted curve at half-maximal effect.
A short description of test [8]: qHTS assay to identify small molecule antagonists of the estrogen receptor alpha (ER-alpha) signaling pathway using the BG1 cell line (AID 743080; calls by dose curve;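 also: BG1 cells stimulated with 17beta-estradiol alongside compound; series mostly up to about 70 µM; nearly all actives have a fitted effect of over 25% in size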). The gist of the method: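 After 5 days in phenol-red-free 10% charcoal-stripped FBS medium, BG1-Luc-4E2 cells were seeded, left 24 h at 37 C, co-treated with compounds and 17beta-estradiol for 21.5 h, then assayed for viability and luciferase.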

Test [9] has as its target Estrogen receptor (Homo sapiens) (UniProt P03372). Nature of the test: qHTS assay to identify small molecule antagonists of the estrogen receptor alpha (ER-alpha) signaling pathway (AID 743069; active = well fitted curve in the direction sought with a large enough effect in the signal ratio in the repeat runs, not every such curve was filed as active; inconclusive = weak or mixed curves, or effect the other way; inactive = no such curve, though single readings can be large or run the other way; the % refers to the signal ratio). The gist of the method: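 HEK293 cells stably carrying an ER-alpha-UAS-bla beta-lactamase reporter were pre-cultured overnight in 2% charcoal-stripped FBS medium. Test compounds in DMSO were added together with 17beta-estradiol for 18 hr at 37C. Read-out was fluorescence after 2 hr with LiveBLAzer B/G FRET substrate at room temperature.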

Sequence of Aromatase (Homo sapiens) (P11511 whole entry, looked up): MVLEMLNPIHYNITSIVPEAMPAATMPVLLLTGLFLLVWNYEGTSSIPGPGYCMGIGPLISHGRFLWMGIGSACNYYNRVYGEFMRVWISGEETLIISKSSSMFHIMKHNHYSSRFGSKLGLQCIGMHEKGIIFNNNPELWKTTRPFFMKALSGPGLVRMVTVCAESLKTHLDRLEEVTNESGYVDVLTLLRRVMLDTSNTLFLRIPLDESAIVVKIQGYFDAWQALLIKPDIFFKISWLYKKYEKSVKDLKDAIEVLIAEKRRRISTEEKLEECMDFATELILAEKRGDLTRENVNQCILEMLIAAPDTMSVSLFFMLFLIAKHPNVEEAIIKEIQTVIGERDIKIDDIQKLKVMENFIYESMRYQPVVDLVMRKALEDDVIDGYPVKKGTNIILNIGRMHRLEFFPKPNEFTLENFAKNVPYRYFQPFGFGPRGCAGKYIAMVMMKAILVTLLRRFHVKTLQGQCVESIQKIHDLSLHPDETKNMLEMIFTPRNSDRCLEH

Regarding `CCOc1ccccc1OCCN[C@H](C)Cc1ccc(OC)c(S(N)(=O)=O)c1`, the Potency result (in test [1]; in [2]; in test [3]; in the test with Aromatase (Homo sapiens)) was “inactive” in each case. Besides, the result in test [4] and in [5] was inactive.

With `C/C(=N\O)c1ccc(OCC(=O)N2CCCCC2)cc1`, the Potency entry (in [1]; in [2]; in test [6]; with Aromatase (Homo sapiens)) was “inactive” in each case. In addition, the Potency in [7] is 4.22 µM (active). Further, the result in test [4] and in [5] was inactive.

Consider `C=CCN(CC=C)CC=C`, for which the Potency entry (in [1]; in test [2]; with Aromatase (Homo sapiens)) was “inactive” in each case. Also, the compound was called inactive in [4] and in test [5].

On to `CC(C)OCCO`, for which the Potency entry (in test [1]; in [2]; in test [3]; with Aromatase (Homo sapiens)) was “inactive” in each case. Also, the call in [4] and in test [5] was inactive.

Take `O=C(O)P(=O)(O)O`: the Potency entry (in [1]; in test [2]; in test [3]; with Aromatase (Homo sapiens)) was “inactive” in each case. In addition, the compound was called inactive in test [4] and in test [5].

In the case of `CCCCCCCCCCCCCCCC/C=C/C1CC(=O)OC1=O` (centres undefined), the Potency in test [1] was 29.7 µM (active). The Potency entry (in [2]; in [3]; with Aromatase (Homo sapiens)) was “inactive” throughout. For the same compound, the call in [4] and in test [5] was inactive.

With `CC[N+](C)(CC)CC`, the Potency result (in test [1]; in test [2]; in test [3]; with Aromatase (Homo sapiens)) was “inactive” in each case. Also, the compound was called inactive in test [4] and in [5].

`O=S(=O)(O)c1cc(I)c(O)c2ncccc12`: the Potency result (in [1]; in test [2]; in [3]; with Aromatase (Homo sapiens)) was “inactive” in each case. Further, the outcome in [4] and in test [5] was inactive.

As for `CC1(C)C(=O)C(C)(C)C1=O`, the Potency result (in test [1]; in [2]; in test [3]; with Aromatase (Homo sapiens)) was “inactive” in each case. Moreover, the result in [4] and in test [5] was inactive.

For `CCc1ncc(C)[nH]1`, the Potency entry (in [1]; in test [2]; in test [3]; with Aromatase (Homo sapiens)) was “inactive” each time. For the same compound, the compound was classed as inactive in test [4] and in test [5].

Turning to `CC(C)(C)OC=O`, the Potency entry (in test [1]; in [2]; in [3]; with Aromatase (Homo sapiens)) was “inactive” in each case. Besides, the outcome in [4] and in [5] was inactive.

As to `CCCCCCCCOCCC#N`, the Potency result in test [1], in [2] and in [3] was “inactive” in each case. The result in test [4] and in test [5] was inactive.

In the case of `COc1cc(C(=O)NC2CCCNC2)cc(OC)c1OC` (centres undefined), the Potency entry (in test [1]; in test [2]; in [3]; with Aromatase (Homo sapiens)) was “inactive” throughout. The outcome in [5] was inactive.

On to `CCCCCC(=O)CC`, for which the Potency entry (in [1]; in test [2]; in test [3]; with Aromatase (Homo sapiens)) was “inactive” each time. Besides, the call in test [4] and in test [5] was inactive.

As for `NC[C@H]1O[C@H](O[C@H]2[C@H](O)[C@@H](O[C@H]3O[C@H](CO)[C@@H](O)[C@H](N)[C@H]3O)[C@H](N)C[C@@H]2N)[C@H](N)[C@@H](O)[C@@H]1O`, the Potency entry (in test [1]; in test [2]; in test [3]; with Aromatase (Homo sapiens)) was “inactive” throughout. The outcome in test [4] and in test [5] was inactive.

On to `CCCCCCC(O)CO` (centres undefined), for which the Potency entry (in test [1]; in test [3]; in test [6]; in test [7]; in test [8]; in the test with Aromatase (Homo sapiens)) was “inactive” in each case. Further, the call in test [4] and in test [5] was inactive.

Consider `CCCCCCCCS(=O)(=O)O`, for which the Potency entry (in test [1]; in test [2]; in test [3]; with Aromatase (Homo sapiens)) was “inactive” each time. For the same compound, the compound was classed as inactive in test [4] and in test [5].

On to `COc1ccc(Cl)cc1C`, for which the Potency entry (in [1]; in [2]; in [3]; in the test with Aromatase (Homo sapiens)) was “inactive” in each case. The call in [4] and in [5] was inactive.

Regarding `COC(=O)c1ccccc1Cl`, the Potency entry (in [1]; in test [2]; in test [3]; in the test with Aromatase (Homo sapiens)) was “inactive” each time. In addition, the outcome in [4] and in [5] was inactive.

For the compound `CC12CCCC=C1C(=O)OC2=O` (centres undefined), the Potency entry (in test [1]; in test [2]; in [3]; with Aromatase (Homo sapiens)) was “inactive” in each case. Further, the compound was called inactive in test [4] and in [5].

As to `CCCC(C)C(O)CC` (centres undefined), the Potency result (in [1]; in test [2]; in test [3]; with Aromatase (Homo sapiens)) was “inactive” in each case. Also, the call in test [4] and in test [5] was inactive.

For `CC(C)C(C)C`, the Potency result (in [1]; in test [2]; in test [3]; in the test with Aromatase (Homo sapiens)) was “inactive” throughout. Besides, the result in test [4] and in test [5] was inactive.

For the compound `C=C(C)C(=O)OCCCC`, the Potency entry (in test [1]; in test [2]; in test [3]; with Aromatase (Homo sapiens)) was “inactive” throughout. Also, the compound was classed as inactive in [4] and in test [5].

With `CC1(C)CC(N)CC(C)(C)N1`, the Potency result (in test [1]; in test [2]; in test [3]; with Aromatase (Homo sapiens)) was “inactive” throughout. Also, the result in [4] and in test [5] was inactive.

As for `O=Cc1ccccc1S(=O)(=O)O`, the Potency result (in test [1]; in [3]; in the test with Aromatase (Homo sapiens)) was “inactive” in each case. Also, the Potency in [2] is 68.5 µM (active). Also, the compound was called inactive in test [5].

On to `CC(C)(Sc1cc(C(C)(C)C)c(O)c(C(C)(C)C)c1)Sc1cc(C(C)(C)C)c(O)c(C(C)(C)C)c1`, for which the Potency result (in [1]; in test [2]; in test [3]; in the test with Aromatase (Homo sapiens)) was “inactive” each time. Also, the outcome in test [4] and in [5] was inactive.

Turning to `C=CC(=O)OCC[N+](C)(C)C`, the Potency entry (in test [1]; in [2]; in test [6]; in test [7]; in test [8]; with Aromatase (Homo sapiens)) was “inactive” in each case. Further, the result in test [4] and in test [5] was inactive.

Consider `Cc1ccc2ccccc2n1`, for which the Potency result (in test [1]; in [2]; in test [3]; in the test with Aromatase (Homo sapiens)) was “inactive” throughout. Further, the call in test [4] and in test [5] was inactive.

For the compound `C/C=C(\C)C(=O)OC/C=C(\C)CCC=C(C)C`, the Potency result (in test [2]; in test [3]; in [6]; in test [7]; in test [8]; in the test with Aromatase (Homo sapiens)) was “inactive” throughout. Moreover, the result in [9], in test [4] and in test [5] was inactive.

For the compound `CN(C)CCc1c[nH]c2ccc(C[C@H]3COC(=O)N3)cc12`, the Potency result (in test [2]; in [6]; in [7]; in test [8]; with Aromatase (Homo sapiens)) was “inactive” in each case. Besides, the compound was called inactive in test [9] and in test [4].

As to `CC(CC(=O)Cl)CC(C)(C)C` (centres undefined), the Potency result (in [2]; in test [3]; in test [6]; in [7]; in test [8]; with Aromatase (Homo sapiens)) was “inactive” each time. Besides, the compound was classed as inactive in [4] and in test [5].

For the compound `CCN1CCN(C(=O)N[C@@H](C(=O)N[C@@H]2C(=O)N3[C@@H]2SC(C)(C)[C@H]3C(=O)O)c2ccccc2)C(=O)C1=O`, the Potency entry (in test [2]; in [6]; in test [7]; in test [8]; with Aromatase (Homo sapiens)) was “inactive” each time. In addition, the compound was classed as inactive in [9], in test [4] and in test [5].

For the compound `C/C=C(\C)C=O`, the Potency entry (in test [2]; in test [3]; in [6]; in test [7]; in [8]; with Aromatase (Homo sapiens)) was “inactive” each time. The compound was called inactive in [9], in [4] and in test [5].

For the compound `CC(O)CCCCn1c(=O)c2c(ncn2C)n(C)c1=O` (centres undefined), the Potency result (in test [2]; in test [3]; in [6]; in [7]; in test [8]; with Aromatase (Homo sapiens)) was “inactive” each time. The compound was called inactive in [9], in [4] and in [5].

Take `O=C1CC2(CCCC2)CC(=O)N1CCNCC1COc2ccccc2O1` (centres undefined): the Potency result (in test [2]; with Aromatase (Homo sapiens)) was “inactive” each time. In [3], the Potency was 21.3 µM (active). In test [4], the result was inactive.

Regarding `CCCCS`, the Potency entry (in test [2]; in test [3]; in test [6]; in test [7]; in test [8]; in the test with Aromatase (Homo sapiens)) was “inactive” throughout. In addition, the compound was classed as inactive in test [9], in [4] and in [5].

On to `O=C(c1ccccc1)c1cccc(O)c1`, for which the Potency result (in test [2]; in [3]; in the test with Aromatase (Homo sapiens)) was “inactive” in each case. In addition, the figures for the Potency in test [6] and in test [7] were 49.7 µM [inconclusive] (active) and 15.6 µM (active), respectively. In addition, the compound was called inactive in test [4] and in [5].
